Hit rate of the full screen: of about 2,300 compounds, about 330 (14%) showed activity. The list is a sample of the results. Values without a mark were called inactive.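 Rule for the calls: active = median modified Z-score above 1.96; inactive = 1.96 or below.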
System: HepG2 Srxn1-GFP reporter cells (+30 nM CDDO-Me)
Assay: Srxn1-GFP intensity median modified Z-score relative to plate median; higher = stronger NRF2 / oxidative stress reporter activation, active = hit call of the paper
Details: 10 µM; exposure time: 24h
Outline: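 Each value is the replicate median of a per-plate modified Z-score for GFP intensity in HepG2 Srxn1-GFP BAC reporter cells. The cells (20,000 per well, 96-well plates, three replicate plates) received compound at 10 μM together with an NRF2 activator at 30 nM for 24 h, in ≤0.1% DMSO. Cytoplasmic GFP was quantified per cell from confocal images of formaldehyde-fixed, Hoechst-stained cells, leaving out images with fewer than 100 cells, and scaling used 1.4826 × median absolute deviation.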

Row | Structure (SMILES) | Srxn1-GFP intensity median modified Z-score
1 | Oc1ccc2c(c1)OCC1(O)Cc3cc(O)c(O)cc3C21 (configuration not stated) [euspeclibcmpd1416] | 1.37
2 | C[C@]12CCC3c4ccc(OC(=O)c5ccccc5)cc4CCC3C1CCC2=O (some centres not stated) [euspeclibcmpd2153] | -0.646
3 | CN(C)CCOc1ccc(/C(=C(/CCCl)c2ccccc2)c2ccccc2)cc1 [euspeclibcmpd946] | 93.7 (active)
4 | CCN(CC)CCOC(=O)c1ccc(N)cc1 [euspeclibcmpd248] | -0.882
5 | CCNC(=O)CCC(N)C(=O)O (configuration not stated) [euspeclibcmpd2170] | -0.00834
6 | CC1(C)OC(=O)NC1=O [euspeclibcmpd99] | 0.00531
7 | CS(C)(=O)=O [euspeclibcmpd1496] | 20.2 (active)
8 | COc1ccc2c(c1)O[C@@H]1COc3cc(OC)c(OC)cc3C1C2=O (some centres not stated) [euspeclibcmpd1700] | 22.8 (active)
9 | N=C(N)N=c1[nH]c(CSCCC(=N)NS(N)(=O)=O)cs1 [euspeclibcmpd364] | 0.317
10 | COc1ccc(C(=O)NCc2ccc(CN(C)C)cc2)cc1OC | 0.376
11 | CCCc1cc(C(N)=S)ccn1 [euspeclibcmpd1165] | -0.267
12 | C#C[C@]1(O)CCC2C3CCc4cc(OC)ccc4C3CC[C@@]21C (some centres not stated) [euspeclibcmpd184] | 0.203
13 | CSCCC(NC(=O)[C@H](Cc1c[nH]c2ccccc12)NC(=O)CCNC(=O)OC(C)(C)C)C(=O)N[C@@H](CC(=O)O)C(=O)N[C@@H](Cc1ccccc1)C(N)=O (some centres not stated) [euspeclibcmpd918] | -0.345
14 | Cn1c(=O)c2c(ncn2CC2OCCO2)n(C)c1=O [euspeclibcmpd483] | -0.13
15 | N#CCC(=O)NN [euspeclibcmpd1098] | 3.08 (active)
16 | OC[C@H]1O[C@H](OC[C@H]2O[C@@H](O)[C@H](O)[C@@H](O)[C@@H]2O)[C@H](O)[C@@H](O)[C@H]1O [euspeclibcmpd1651] | -0.055
17 | CC1(C)C2CC[C@]3(C)C(C(=O)C=C4C5C[C@@](C)(C(=O)O)CC[C@]5(C)CC[C@]43C)[C@@]2(C)CC[C@@H]1O (some centres not stated) [euspeclibcmpd1147] | -1.35
18 | CC(C)CCCC(C)C1CCC2C3CC(=O)C4C[C@@H](O)CC[C@]4(C)C3CC[C@]12C (some centres not stated) [euspeclibcmpd2198] | -0.502
19 | CCN(CC)CCOC(=O)C(c1ccccc1)c1ccccc1 [euspeclibcmpd520] | 0.792
20 | CC[C@@H]1OC(=O)C[C@@H](O)[C@H](C)[C@@H](O[C@@H]2O[C@H](C)[C@@H](O)[C@H](N(C)C)[C@H]2O)[C@@H](CCN2C[C@H](C)C[C@H](C)C2)CC(C)C(=O)/C=C/C(C)=C\C1CO[C@@H]1O[C@H](C)[C@@H](O)[C@@H](OC)[C@H]1OC (some centres not stated) [euspeclibcmpd704] | 0.22
21 | COc1ccc(-c2cc(=O)c3c(O)cc(OC)c(OC)c3o2)c(OC)c1 [euspeclibcmpd1657] | 0.259

Row | Structure (SMILES) | Srxn1-GFP intensity median modified Z-score
22 | CCC(C)CCCCC(=O)NC(CCN)C(=O)NC(C(=O)NC(CCN)C(=O)NC1CCNC(=O)C(C(C)O)NC(=O)C(CCN)NC(=O)C(CCN)NC(=O)C(CC(C)C)NC(=O)C(Cc2ccccc2)NC(=O)C(CCN)NC1=O)C(C)O (stereo not drawn) [euspeclibcmpd239] | 0.328
23 | COc1cc(O)c(C(=O)C=Cc2ccc(OC)c(O)c2)c(OC)c1 [euspeclibcmpd1967] | 23.8 (active)
24 | COc1ccc(C(=O)c2ccc(O)cc2)c(O)c1O [euspeclibcmpd1507] | -0.213
25 | COc1ccc([C@@H]2CC(=O)c3c(O)cc(O[C@@H]4O[C@H](CO[C@H]5O[C@@H](C)[C@H](O)[C@@H](O)[C@H]5O)[C@@H](O)[C@H](O)[C@H]4O)cc3O2)cc1O [euspeclibcmpd1499] | -0.332
26 | CCCCCCCCCCCCCCCC(=O)O[C@@H]1[C@@H](O)[C@@H](O)[C@H]([C@H](NC(=O)C2C[C@@H](CCC)CN2C)[C@H](C)Cl)O[C@@H]1SC (some centres not stated) [euspeclibcmpd1310] | 0.0886
27 | Nc1ccc(NC(=O)c2cc(Cl)ccc2O)c(Cl)c1 | 1.83
28 | CCCCc1c(O)n(-c2ccc(O)cc2)n(-c2ccccc2)c1=O [euspeclibcmpd223] | 13.1 (active)
29 | CCN(CC)CCNC(=O)c1cc(S(C)(=O)=O)ccc1OC [euspeclibcmpd525] | -0.717
30 | N=c1[nH]c(=O)c2ncn(CCC(CO)CO)c2[nH]1 [euspeclibcmpd464] | 0.273
31 | CCCCCCCCCCCCCCCC[N+](C)(C)CCN(Cc1ccc(OC)cc1)c1ncccn1 [euspeclibcmpd626] | 1.67
32 | CN1C(=O)CC[C@H]1c1cccnc1 [euspeclibcmpd75] | -0.303
33 | C/C(=C(/CCOP(=O)(O)O)SC(=O)c1ccccc1)N(C=O)Cc1c[nH]c(C)nc1=N [euspeclibcmpd1052] | 1.09
34 | CC12CCC3c4ccc(O)cc4CCC3C1C[C@H](O)[C@@H]2O (some centres not stated) [euspeclibcmpd2315] | -0.0343
35 | CCCC(=O)O[C@]1(C(=O)CO)CCC2[C@@H]3CC=C4CC(=O)CC[C@]4(C)C3[C@@H](O)C[C@@]21C (some centres not stated) [euspeclibcmpd566] | -0.863
36 | NCCC[C@H](N)CC(=O)NC1CNC(=O)C([C@H]2C[C@H](O)NC(N)=N2)NC(=O)C(C=NC(N)=O)NC(=O)[C@H](CO)NC(=O)[C@H](CO)NC1=O (some centres not stated) [euspeclibcmpd994] | -0.33
37 | CC(C)CCCC(C)[C@H]1CCC2C3CC=C4C[C@@H](OC(=O)c5ccccc5)CC[C@]4(C)C3CC[C@@]21C (some centres not stated) [euspeclibcmpd2185] | -0.487
38 | O=C(O)/C=C/C(=O)O [euspeclibcmpd2444] | -0.338
39 | CCCc1nc2c(C)cc(-c3nc4ccccc4n3C)cc2n1Cc1ccc(-c2ccccc2C(=O)O)cc1 [euspeclibcmpd729] | 3.15 (active)
40 | Cc1cc(C)[nH]c(=NS(=O)(=O)c2ccc(N)cc2)n1 [euspeclibcmpd276] | -0.664
41 | OCc1cc(O)c2c(O)c3c(O[C@@H]4O[C@H](CO)[C@@H](O)[C@H](O)[C@H]4O)cccc3c(O[C@@H]3O[C@H](CO)[C@@H](O)[C@H](O)[C@H]3O)c2c1 [euspeclibcmpd932] | 0.277
42 | CC(=O)NC(CCC(N)=O)C(=O)O (configuration not stated) [euspeclibcmpd1028] | -0.425

Row | Structure (SMILES) | Srxn1-GFP intensity median modified Z-score
43 | CN(C)c1ccc(C(=C2C=CC(=[N+](C)C)C=C2)c2ccc(N(C)C)cc2)cc1 [euspeclibcmpd139] | 8.6 (active)
44 | CC1=C(SC2CNC(C(=O)N(C)C)C2)C(C(=O)O)N2C(=O)[C@H]([C@@H](C)O)[C@@H]12 (some centres not stated) [euspeclibcmpd460] | -0.758
45 | CCCc1nn(C)c2c(=O)nc(-c3cc(S(=O)(=O)N4CCN(C)CC4)ccc3OCC)[nH]c12 [euspeclibcmpd1008] | -0.649
46 | COc1ccccc1-c1cc(=O)c2c(OC)cccc2o1 [euspeclibcmpd2107] | 2.2 (active)
47 | CON=C1CN(c2nc3c(cc2F)c(=O)c(C(=O)O)cn3C2CC2)CC1CN (configuration not stated) [euspeclibcmpd871] | -0.00523
48 | CCCCCCCCCCOc1cc2c(=O)c(C(=O)OCC)c[nH]c2cc1OCC [euspeclibcmpd775] | 0
49 | CC(C)(C)NCC(O)COc1cccc2c1C[C@H](O)[C@H](O)C2 (some centres not stated) [euspeclibcmpd814] | 0.0394
50 | COc1ccc(C(=O)/C=C/c2cccc(Cl)c2)cc1 | 0.75
51 | CC(C)C(=O)Nc1ccc([N+](=O)[O-])c(C(F)(F)F)c1 [euspeclibcmpd362] | 3.07 (active)
52 | N=c1[nH]cnc2c1ncn2[C@@H]1O[C@H](COP(=O)(O)OP(=O)(O)OC[C@H]2O[C@@H]([n+]3cccc(C(N)=O)c3)[C@H](O)[C@@H]2O)[C@@H](O)[C@H]1O [euspeclibcmpd202] | -0.305
53 | Oc1cccc(O)c1 [euspeclibcmpd262] | 13.8 (active)
54 | O=C(O)CCc1nc2ccccc2[nH]1 [euspeclibcmpd1271] | -0.404
55 | Cc1cc(O)c(C=O)c2c1C(=O)Oc1c(C)c(O)c3c(O)oc(O)c3c1O2 [euspeclibcmpd2409] | 0.591
56 | COc1ccc(Cc2c[nH]c(=N)[nH]c2=N)cc1OC [euspeclibcmpd456] | -0.0911
57 | CC(=O)O[C@H]1C[C@@H](OC(C)=O)C(C)(C)C2CC(=O)[C@]3(C)C(CC[C@@]4(C)C(C(=O)O)OC(=O)C5OC543)[C@]21C (some centres not stated) [euspeclibcmpd1389] | -0.386
58 | CC(=O)C1CCC2C3CC=C4C[C@@H](O)CC[C@]4(C)C3CC[C@]12C (some centres not stated) [euspeclibcmpd1041] | 0.815
59 | Oc1cc2c(cc1O)=C1c3ccc(O)c(O)c3OCC1(O)C=2 (configuration not stated) [euspeclibcmpd1969] | -0.521
60 | CC(C)C1=CC2=CCC3[C@](C)(CCC[C@]3(C)C(=O)O)C2CC1 (some centres not stated) [euspeclibcmpd1332] | -0.234
61 | N=c1[nH]c(=S)c2nc[nH]c2[nH]1 [euspeclibcmpd292] | 28.2 (active)
62 | N=c1[nH]c(=O)c2nc(CNc3ccc(C(=O)NC(CCC(=O)O)C(=O)O)cc3)cnc2[nH]1 (configuration not stated) [euspeclibcmpd579] | 0.101

From the supplement of paper PMC10498489
